# Records with an inconclusive call do not appear. The source made the active and inactive calls. The calls were made as follows, unless noted: active = hit-call score of the fitted dose curve at least 0.9, where 1 is the maximum; inactive = score below 0.9.
# Assays:
# [1] = biological target: Transcriptional activator Myb (Homo sapiens) (UniProt P10242); experiment: ATG_Myb_CIS: Attagene CIS-FACTORIAL HepG2 Assay for human Myeloblastosis (Myb) Proto-Oncogene Transcription Factor (AID 2282986); settings: HepG2 Attagene CIS-FACTORIAL Myb reporter transcription; actives raise or lower the signal
# Method in brief: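 Fluorescence signals from capillary electrophoresis of RT-PCR-amplified reporter cDNA give the read-out. Cells: HepG2 transfected with multiple cis-regulated reporter units. Exposure lasts 24 hours; DMSO defines baseline for gain or loss of signal.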
# [2] = biological target: Nuclear respiratory factor 1 (Homo sapiens) (UniProt Q16656); experiment: ATG_NRF1_CIS: Attagene CIS-FACTORIAL HepG2 Assay for human Nuclear Respiratory Factor 1 (NRF1) Orphan Gene (AID 2282987); settings: HepG2 NRF1 cis-element reporter, Attagene multiplex; actives raise or lower the signal
# Method in brief: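 Transcriptional reporter readout, one component of a 52-endpoint multiplexed HepG2 panel. Exposure 24 h; mRNA detected via RT-PCR and fluorescent capillary electrophoresis; fitting in both directions against DMSO.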
# [3] = ATG_NFI_CIS: Attagene CIS-FACTORIAL HepG2 Assay for human Nuclear Factor I (NFI) (AID 2282989); settings: HepG2 cis-regulatory reporter, NFI response element transcription; actives raise or lower the signal
# Method in brief: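 Transfected HepG2 liver cells, exposed 24 h, supplied total RNA for oligo(dT) reverse transcription and reporter-specific PCR. Labelled, HpaI-cut fragments were sized by capillary electrophoresis; DMSO set the baseline for bidirectional fitting.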
# [4] = biological target: Myc proto-oncogene protein (Homo sapiens) (UniProt P01106); experiment: ATG_Myc_CIS: Attagene CIS-FACTORIAL HepG2 Assay for human Myelocytomatosis (Myc) Proto-Oncogene Transcription Factor (AID 2282990); settings: HepG2, Attagene cis-reporter transcription factor activity; actives raise or lower the signal
# Method in brief: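 Transiently transfected HepG2 cells bearing cis-promoter reporter units for endogenous transcription factors; 24 h exposure. Reporter mRNA measured by RT-PCR, 6-FAM primer extension, HpaI cut and capillary electrophoresis; bidirectional fit relative to DMSO.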
# [5] = ATG_NF_kB_CIS: Attagene CIS-FACTORIAL HepG2 Assay for human Nuclear Factor Kappa B (NF-kB) (AID 2282991); settings: HepG2 Attagene cis-factorial NF-kB reporter mRNA; actives raise or lower the signal
# Method in brief: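 HepG2, transient multi-reporter transfection, cis promoter elements (endogenous TFs). 24 h exposure. Total RNA → RT → PCR → 6-FAM label → HpaI → CE. Gain/loss vs DMSO.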
# [6] = ATG_NRF2_ARE_CIS: Attagene CIS-FACTORIAL HepG2 Assay for human Nuclear Factor Erythroid 2 Related Factor 2 (NFR2) response to Antioxidant Response Elements (ARE) (AID 2282992); settings: HepG2 Attagene ARE/NRF2 reporter, transcription factor activity; actives raise or lower the signal;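 as to AC50: reporter mRNA level measured by RT-PCR and capillary electrophoresis fluorescence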
# Method in brief: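 Using transiently transfected HepG2 cells exposed for 24 h, reporter mRNA levels were determined by RT-PCR with fluorescent primer extension and capillary electrophoresis, analysed for gain or loss of signal against DMSO.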
# [7] = ATG_Oct_MLP_CIS: Attagene CIS-FACTORIAL HepG2 Assay for human Octamer-Binding Transcription Factor (Oct) (AID 2282993); settings: HepG2 Attagene cis-factorial Oct reporter, mRNA; actives raise or lower the signal
# Method in brief: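 Using HepG2 cells bearing transfected cis-reporter constructs, mRNA induction was read after 24 h by fluorescent RT-PCR and capillary electrophoresis, with DMSO defining baseline for gain- or loss-of-signal fits.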
# [8] = biological target: Cellular tumor antigen p53 (Homo sapiens) (UniProt P04637); experiment: ATG_p53_CIS: Attagene CIS-FACTORIAL HepG2 Assay for human p53 Transcription Factor (AID 2282994); settings: HepG2 p53 cis-element reporter, Attagene mRNA; actives raise or lower the signal
# Method in brief: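 In HepG2 cells, reporter transcription units under cis-regulatory promoters were transiently introduced. Following 24 h treatment, RNA was processed to labelled, digested cDNA fragments read by capillary electrophoresis; fitting was bidirectional versus DMSO.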
# [9] = biological target: Hepatocyte nuclear factor 4-alpha (Homo sapiens) (UniProt P41235); experiment: ATG_HNF4a_TRANS: Attagene TRANS-FACTORIAL HepG2 Assay for human Hepatocyte Nuclear Factor 4 alpha (HNF4a) (AID 2282982; active = hit-call score of the fitted dose curve at least 0.9, where 1 is the maximum); settings: HepG2 HNF4a transactivation reporter, mRNA readout
# Method in brief: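 Transient MRTU transfection of HepG2, 24 h dosing. Readout: reporter mRNA via RT-PCR + capillary electrophoresis, fluorescence; activity fit upward relative to DMSO control.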
# [10] = ATG_M_32_TRANS: Attagene TRANS-FACTORIAL HepG2 Assay for M32 Transcription Factor (Internal Marker) (AID 2282984; active = hit-call score of the fitted dose curve at least 0.9, where 1 is the maximum;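 also: transcript level of a background control reporter unit measured by RT-PCR and capillary electrophoresis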); settings: HepG2 Attagene TRANS M32 internal marker reporter
# Method in brief: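 Read-out: fluorescent reporter cDNA fragments resolved by capillary electrophoresis after RT-PCR of total RNA. Transfected HepG2 cells were exposed to chemical for 24 h. Activity scored in the positive direction relative to DMSO.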
# [11] = BSK_3C_TissueFactor: BioMAP Diversity Plus: 3C Assay for Tissue Factor Biomarker Activity (AID 2282997); settings: BioMAP 3C HUVEC, tissue factor biomarker readout; actives raise or lower the signal
# Method in brief: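 Cells used were primary human umbilical vein endothelial cells. They were dosed with chemical, and after 24 h Tissue Factor was quantified by ELISA. Curves were fitted bidirectionally with DMSO as baseline.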
# [12] = BSK_3C_VCAM1: BioMAP Diversity Plus: 3C Assay for Vascular cell adhesion molecule 1 (VCAM1) Biomarker Activity (AID 2282999); settings: BioMAP 3C HUVEC, VCAM1 ELISA, cytokine-stimulated; actives raise or lower the signal
# Method in brief: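 HUVEC primary cells, 24 h compound exposure; VCAM-1 by ELISA; gain/loss of signal fitted bidirectionally vs DMSO baseline.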
# [13] = biological target: Nuclear receptor subfamily 4 group A member 2 (Homo sapiens) (UniProt P43354); experiment: ATG_NURR1_TRANS: Attagene TRANS-FACTORIAL HepG2 Assay for human Nuclear Receptor Related Protein 1 (NURR1) (AID 2282985; active = hit-call score of the fitted dose curve at least 0.9, where 1 is the maximum); settings: HepG2 Attagene TRANS reporter, mRNA readout
# Method in brief: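 Read-out: reporter mRNA induction by RT-PCR plus capillary electrophoresis with fluorescence detection, after 24 h dosing of transfected HepG2 cells. Exogenous NR-Gal4 chimera activity drives GAL4-UAS reporter; activity fitted upward versus DMSO.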
# [14] = ATG_M_06_TRANS: Attagene TRANS-FACTORIAL HepG2 Assay for M06 Transcription Factor (Internal Marker) (AID 2282983; active = hit-call score of the fitted dose curve at least 0.9, where 1 is the maximum;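 also: reporter transcript level by RT-PCR then capillary electrophoresis fluorescence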); settings: HepG2 Attagene TRANS M06 internal marker reporter
# Method in brief: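 Human liver HepG2 cells bearing transiently transfected chimeric NR-GAL4 reporter units were treated with chemicals for 24 h. Total RNA was reverse-transcribed, reporter sequences amplified and labelled, then quantified by capillary electrophoresis. Activity was fitted upward relative to DMSO.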
# [15] = BSK_3C_uPAR: BioMAP Diversity Plus: 3C Assay for Urokinase-type plasminogen activator receptor (uPAR) Biomarker Activity (AID 2282998); settings: BioMAP 3C HUVEC, uPAR biomarker ELISA; actives raise or lower the signal
# Method in brief: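 In this endothelial cell-based assay, human umbilical vein primary cells were treated with chemicals and harvested at 24 h. uPAR was quantified using ELISA, with gains or losses fitted relative to DMSO controls.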
# Chain of Nuclear receptor subfamily 4 group A member 2 (Homo sapiens) (P43354 whole entry, looked up, the tested form may be a part): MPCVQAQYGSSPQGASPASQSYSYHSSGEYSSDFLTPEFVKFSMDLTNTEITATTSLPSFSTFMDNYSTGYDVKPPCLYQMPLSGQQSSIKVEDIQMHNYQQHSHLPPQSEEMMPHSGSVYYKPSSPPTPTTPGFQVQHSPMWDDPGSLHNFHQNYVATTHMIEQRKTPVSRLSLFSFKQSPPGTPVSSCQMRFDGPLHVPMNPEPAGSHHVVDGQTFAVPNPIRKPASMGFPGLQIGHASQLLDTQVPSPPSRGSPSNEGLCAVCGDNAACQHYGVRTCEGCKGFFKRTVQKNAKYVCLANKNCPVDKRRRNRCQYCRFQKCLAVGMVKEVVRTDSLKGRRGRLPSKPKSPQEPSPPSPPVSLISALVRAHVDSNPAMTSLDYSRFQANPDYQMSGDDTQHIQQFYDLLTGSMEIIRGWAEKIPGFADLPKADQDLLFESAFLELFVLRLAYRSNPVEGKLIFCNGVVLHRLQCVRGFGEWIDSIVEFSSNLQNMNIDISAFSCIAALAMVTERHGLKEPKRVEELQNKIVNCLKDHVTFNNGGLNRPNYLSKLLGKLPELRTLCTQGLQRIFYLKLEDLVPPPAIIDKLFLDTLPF
# Chain of Hepatocyte nuclear factor 4-alpha (Homo sapiens) (P41235 whole entry, looked up): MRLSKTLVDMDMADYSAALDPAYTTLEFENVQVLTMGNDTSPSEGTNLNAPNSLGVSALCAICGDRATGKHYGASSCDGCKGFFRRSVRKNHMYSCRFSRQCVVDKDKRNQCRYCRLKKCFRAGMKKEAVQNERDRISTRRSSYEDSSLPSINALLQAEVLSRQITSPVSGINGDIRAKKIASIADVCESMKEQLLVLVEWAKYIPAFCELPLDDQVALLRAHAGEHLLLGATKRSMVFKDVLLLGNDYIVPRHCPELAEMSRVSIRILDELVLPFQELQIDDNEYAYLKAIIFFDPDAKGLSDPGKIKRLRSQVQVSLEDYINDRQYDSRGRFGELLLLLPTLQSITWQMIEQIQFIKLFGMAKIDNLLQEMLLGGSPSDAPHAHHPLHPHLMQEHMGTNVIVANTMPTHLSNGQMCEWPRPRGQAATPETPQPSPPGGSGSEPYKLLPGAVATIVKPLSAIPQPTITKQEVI
# Chain of Transcriptional activator Myb (Homo sapiens) (P10242 whole entry, looked up): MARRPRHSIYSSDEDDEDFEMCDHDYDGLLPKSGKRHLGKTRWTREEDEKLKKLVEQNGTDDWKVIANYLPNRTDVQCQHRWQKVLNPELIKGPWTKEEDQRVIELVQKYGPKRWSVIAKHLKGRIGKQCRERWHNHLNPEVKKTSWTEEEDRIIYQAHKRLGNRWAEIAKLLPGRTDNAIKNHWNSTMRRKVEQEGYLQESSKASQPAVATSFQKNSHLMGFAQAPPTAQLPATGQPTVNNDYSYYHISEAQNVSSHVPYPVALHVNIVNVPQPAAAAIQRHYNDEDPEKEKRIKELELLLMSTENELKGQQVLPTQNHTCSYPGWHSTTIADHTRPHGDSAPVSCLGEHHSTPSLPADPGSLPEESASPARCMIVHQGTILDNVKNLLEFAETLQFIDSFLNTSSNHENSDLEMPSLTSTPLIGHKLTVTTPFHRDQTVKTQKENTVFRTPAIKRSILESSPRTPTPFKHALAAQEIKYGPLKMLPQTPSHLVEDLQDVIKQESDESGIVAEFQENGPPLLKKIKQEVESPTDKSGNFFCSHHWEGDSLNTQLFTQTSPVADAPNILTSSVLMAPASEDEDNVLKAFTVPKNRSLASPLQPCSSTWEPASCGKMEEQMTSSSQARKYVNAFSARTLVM
# Chain of Cellular tumor antigen p53 (Homo sapiens) (P04637 whole entry, looked up, the tested form may be a part): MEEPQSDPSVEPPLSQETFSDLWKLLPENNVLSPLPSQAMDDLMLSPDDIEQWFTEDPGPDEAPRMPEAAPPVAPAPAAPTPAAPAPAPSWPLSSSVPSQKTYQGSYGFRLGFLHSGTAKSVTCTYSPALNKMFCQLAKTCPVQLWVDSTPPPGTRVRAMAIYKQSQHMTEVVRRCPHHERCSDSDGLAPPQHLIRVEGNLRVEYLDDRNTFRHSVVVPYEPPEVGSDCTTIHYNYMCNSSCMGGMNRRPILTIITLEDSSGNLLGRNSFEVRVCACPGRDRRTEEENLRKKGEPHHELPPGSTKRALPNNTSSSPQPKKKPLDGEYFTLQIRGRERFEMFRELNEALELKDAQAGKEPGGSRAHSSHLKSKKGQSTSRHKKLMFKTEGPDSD
# Chain of Myc proto-oncogene protein (Homo sapiens) (P01106 whole entry, looked up): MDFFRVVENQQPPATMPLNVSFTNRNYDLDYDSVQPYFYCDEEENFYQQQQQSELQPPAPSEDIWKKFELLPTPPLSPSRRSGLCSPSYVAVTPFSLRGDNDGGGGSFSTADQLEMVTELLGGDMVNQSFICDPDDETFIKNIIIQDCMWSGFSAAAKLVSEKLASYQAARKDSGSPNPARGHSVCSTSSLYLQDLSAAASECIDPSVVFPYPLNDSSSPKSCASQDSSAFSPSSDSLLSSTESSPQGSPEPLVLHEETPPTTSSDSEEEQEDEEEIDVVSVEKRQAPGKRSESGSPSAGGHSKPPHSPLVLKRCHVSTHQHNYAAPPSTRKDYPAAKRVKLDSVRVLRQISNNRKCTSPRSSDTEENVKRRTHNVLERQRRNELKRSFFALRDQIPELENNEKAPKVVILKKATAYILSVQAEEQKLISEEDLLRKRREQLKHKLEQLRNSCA
# Chain of Nuclear respiratory factor 1 (Homo sapiens) (Q16656 whole entry, looked up): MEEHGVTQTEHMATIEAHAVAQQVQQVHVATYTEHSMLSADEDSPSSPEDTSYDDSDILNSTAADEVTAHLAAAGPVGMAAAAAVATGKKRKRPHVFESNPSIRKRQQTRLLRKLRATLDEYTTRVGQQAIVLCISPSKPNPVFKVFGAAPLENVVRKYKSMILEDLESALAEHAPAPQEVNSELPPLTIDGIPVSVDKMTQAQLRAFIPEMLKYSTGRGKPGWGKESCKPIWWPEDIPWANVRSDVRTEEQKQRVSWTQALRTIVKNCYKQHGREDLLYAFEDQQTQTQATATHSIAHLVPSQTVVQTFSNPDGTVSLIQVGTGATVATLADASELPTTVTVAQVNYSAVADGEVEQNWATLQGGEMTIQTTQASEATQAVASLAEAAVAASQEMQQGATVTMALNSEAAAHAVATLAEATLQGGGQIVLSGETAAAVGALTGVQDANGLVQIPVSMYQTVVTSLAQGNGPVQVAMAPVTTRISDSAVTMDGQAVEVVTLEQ
smiles,measurement,setting,value
CCCc1ccc(N)cc1,outcome,[1],inactive
same,outcome,[2],inactive
same,outcome,[3],inactive
same,outcome,[4],inactive
same,outcome,[5],inactive
same,outcome,[6],inactive
same,outcome,[7],inactive
same,outcome,[8],inactive
CC(=O)CC(C)(C)C1CCCCC1,outcome,[9],inactive
same,outcome,[10],inactive
same,outcome,[1],inactive
same,outcome,[2],inactive
same,outcome,[3],inactive
same,outcome,[4],inactive
same,outcome,[5],inactive
same,outcome,[6],inactive
same,outcome,[8],inactive
C=C(F)C(=O)OC(C(F)(F)F)C(F)(F)F,outcome,[11],inactive
same,outcome,[12],inactive
O=C(O)c1ccco1,outcome,[10],inactive
same,outcome,[1],inactive
same,outcome,[2],inactive
same,outcome,[3],inactive
same,outcome,[4],inactive
same,outcome,[6],inactive
same,outcome,[7],inactive
same,outcome,[8],inactive
CCCCCCCCCCCCOC(C)=O,outcome,[10],inactive
same,outcome,[13],inactive
same,outcome,[1],inactive
same,outcome,[2],inactive
same,outcome,[3],inactive
same,outcome,[4],inactive
same,outcome,[5],inactive
same,outcome,[6],inactive
same,outcome,[7],inactive
CC(O)CNCC(C)O (configuration not stated),outcome,[9],inactive
same,outcome,[14],inactive
same,outcome,[10],inactive
same,outcome,[1],inactive
same,outcome,[2],inactive
same,outcome,[3],inactive
same,outcome,[4],inactive
same,outcome,[6],inactive
same,outcome,[8],inactive
CC(=O)CCC=C(C)CCC=C(C)C,outcome,[9],inactive
same,outcome,[14],inactive
same,outcome,[10],inactive
same,outcome,[13],inactive
same,outcome,[1],inactive
same,outcome,[3],inactive
same,outcome,[4],inactive
same,outcome,[5],inactive
same,AC50,[6],53 µM (active)
same,outcome,[7],inactive
same,outcome,[11],inactive
same,AC50,[12],30.9 µM (active)
CCOC(=O)COC(=O)c1ccccc1C(=O)OCC,outcome,[9],inactive
same,outcome,[1],inactive
same,outcome,[2],inactive
same,outcome,[3],inactive
same,outcome,[4],inactive
same,outcome,[6],inactive
same,outcome,[7],inactive
same,outcome,[8],inactive
Cc1ccncc1,outcome,[14],inactive
same,outcome,[1],inactive
same,outcome,[2],inactive
same,outcome,[3],inactive
same,outcome,[4],inactive
same,outcome,[6],inactive
same,outcome,[7],inactive
same,outcome,[8],inactive
O=C(O)C(F)(F)OC(F)(F)C(F)(F)OC(F)(F)C(F)(F)C(F)(F)C(F)(F)F,outcome,[11],inactive
same,outcome,[12],inactive
O=[N+]([O-])c1cc(N(CCO)CCO)ccc1NCCO,outcome,[9],inactive
same,outcome,[14],inactive
same,outcome,[10],inactive
same,outcome,[1],inactive
same,outcome,[2],inactive
same,outcome,[3],inactive
same,outcome,[4],inactive
same,outcome,[5],inactive
same,outcome,[6],inactive
same,outcome,[7],inactive
same,outcome,[8],inactive
CCC(CC)CO,outcome,[9],inactive
same,outcome,[10],inactive
same,outcome,[1],inactive
same,outcome,[2],inactive
same,outcome,[3],inactive
same,outcome,[4],inactive
same,outcome,[5],inactive
same,outcome,[6],inactive
same,outcome,[7],inactive
Nc1ccn([C@H]2CC[C@@H](CO)O2)c(=O)n1,outcome,[9],inactive
same,outcome,[14],inactive
same,outcome,[1],inactive
same,outcome,[3],inactive
same,outcome,[4],inactive
same,outcome,[5],inactive
same,outcome,[6],inactive
same,outcome,[7],inactive
same,outcome,[8],inactive
C=C(C)C(=O)OCCC(F)(F)C(F)(F)C(F)(F)C(F)(F)C(F)(F)C(F)(F)C(F)(F)C(F)(F)F,outcome,[11],inactive
same,outcome,[12],inactive
CCCCCCCCCC(=O)OCC,outcome,[14],inactive
same,outcome,[13],inactive
same,outcome,[1],inactive
same,outcome,[3],inactive
same,outcome,[4],inactive
same,outcome,[6],inactive
same,outcome,[7],inactive
same,outcome,[8],inactive
same,AC50,[11],28.7 µM (active)
same,AC50,[12],32.5 µM (active)
[O-]/[N+](=N\O)c1ccccc1,outcome,[9],inactive
same,outcome,[14],inactive
same,outcome,[10],inactive
same,outcome,[1],inactive
same,outcome,[2],inactive
same,outcome,[3],inactive
same,outcome,[4],inactive
same,AC50,[6],17.3 µM (active)
same,outcome,[7],inactive
CCCCCCCC1CCCC1=O (configuration not stated),outcome,[14],inactive
same,outcome,[13],inactive
same,outcome,[1],inactive
same,outcome,[2],inactive
same,outcome,[3],inactive
same,outcome,[4],inactive
same,outcome,[6],inactive
same,outcome,[7],inactive
same,outcome,[8],inactive
same,AC50,[11],33 µM (active)
same,AC50,[12],35.8 µM (active)
[Na+],outcome,[13],inactive
same,outcome,[1],inactive
same,outcome,[2],inactive
same,outcome,[3],inactive
same,outcome,[4],inactive
same,outcome,[5],inactive
same,outcome,[6],inactive
same,outcome,[7],inactive
same,outcome,[8],inactive
c1ccc(Sc2ccccc2)cc1,outcome,[14],inactive
same,outcome,[13],inactive
same,outcome,[1],inactive
same,outcome,[2],inactive
same,outcome,[3],inactive
same,outcome,[4],inactive
same,outcome,[5],inactive
same,outcome,[6],inactive
same,outcome,[7],inactive
same,AC50,[11],33 µM (active)
same,AC50,[12],39.1 µM (active)
O=C(O)C(F)(F)C(F)(F)C(F)(F)C(F)(F)C(F)(F)C(F)(F)C(F)(F)C(F)F,outcome,[11],inactive
same,outcome,[12],inactive
CCO[Si](CC)(OCC)OCC,outcome,[9],inactive
same,outcome,[14],inactive
same,outcome,[13],inactive
same,outcome,[1],inactive
same,outcome,[2],inactive
same,outcome,[3],inactive
same,outcome,[4],inactive
same,outcome,[5],inactive
same,AC50,[6],19.8 µM (active)
same,outcome,[7],inactive
same,outcome,[8],inactive
CCCCCCCCCCCCS,outcome,[1],inactive
same,outcome,[2],inactive
same,outcome,[3],inactive
same,outcome,[4],inactive
same,outcome,[5],inactive
same,AC50,[6],26.4 µM (active)
same,outcome,[7],inactive
same,outcome,[8],inactive
same,AC50,[11],30.7 µM (active)
same,AC50,[15],26.4 µM (active)
same,AC50,[12],20 µM (active)
COC(=O)c1cccc(C(=O)OC)c1,outcome,[10],inactive
same,outcome,[1],inactive
same,outcome,[3],inactive
same,outcome,[4],inactive
same,AC50,[6],24.7 µM (active)
same,outcome,[7],inactive
same,outcome,[8],inactive
